In all, about 39,000 compounds went through this assay and about 3,300 (8.5%) were called active. The entries come from a sample that favours actives as a whole.

The values that follow come from the antibiotic and cytotoxicity screens of Wong et al. (2023).

The test has as its system HepG2. Kind of test: cytotoxicity call (relative viability < 0.9). As to conditions: 10 µM.
Take `COc1ccc(NC(=O)N(C)C[C@H]2OCCCC[C@@H](C)Oc3ccc(NC(=O)Nc4c(C)noc4C)cc3C(=O)N([C@H](C)CO)C[C@@H]2C)cc1`: the cytotoxicity call was “inactive”.
Consider `Cc1ccc(S[C@]2(C(=O)NC(C)C)CC(=O)N(Cc3cc(C(F)(F)F)cc(C(F)(F)F)c3)[C@@H]2c2ccc(CO)cc2)cc1`, for which the cytotoxicity call was “inactive”.
`O=C(CCCCCCC(=O)Nc1ccc(C(=O)NCCOCCOCCNC(=O)c2ccc(NC(=O)CCCCCCC(=O)NO)cc2)cc1)NO`: the cytotoxicity call was “inactive”.
In the case of `C[C@H](CO)N1C[C@H](C)[C@@H](CN(C)Cc2ccc(-c3ccccc3)cc2)Oc2ccc(NS(=O)(=O)c3ccc(F)cc3)cc2CC1=O`, the cytotoxicity call was “active”.
Turning to `C[C@@H]1CN([C@H](C)CO)S(=O)(=O)c2ccc(C#Cc3ccccc3F)cc2O[C@@H]1CN(C)C(=O)Cc1cccnc1`, the cytotoxicity call was “inactive”.
In the case of `COC(=O)/C=C/C(=O)OC`, the cytotoxicity call is “inactive”.
Turning to `Cc1cccc(N[C@H]2CS(=O)(=O)C[C@@H]2O)c1`, the cytotoxicity call was “inactive”.
`C=CC[C@H](CC(=O)N(CCO)Cc1ccccc1)C(=O)N[C@@H](COC(=O)[C@@H](CC=C)Cc1ccc(F)cc1)Cc1c[nH]c2ccccc12`: the cytotoxicity call was “active”.
As for `Cc1noc(C)c1S(=O)(=O)Nc1ccc2c(c1)C(=O)N([C@@H](C)CO)C[C@@H](C)[C@@H](CN(C)S(=O)(=O)c1ccc(Cl)cc1)O2`, the cytotoxicity call was “inactive”.
As to `CC(C)NC(=O)Nc1ccc2c(c1)CC(=O)N([C@H](C)CO)C[C@@H](C)[C@H](CN(C)Cc1ccc(-c3ccccc3)cc1)O2`, the cytotoxicity call was “inactive”.
As for `COc1ccc([C@@H](NC(=O)C2CCN(CCOc3ccc(Cl)cc3Cl)CC2)c2ccco2)cc1`, the entry is “inactive”.
For `C[C@@H]1CCCCO[C@@H](CN(C)CC2CCCCC2)[C@@H](C)CN([C@@H](C)CO)C(=O)c2cc(NC(=O)CCC(F)(F)F)ccc2O1`, the cytotoxicity call is “inactive”.
As for `Cc1ccc(S(=O)(=O)Nc2ccc3c(c2)C(=O)N([C@H](C)CO)C[C@@H](C)[C@@H](CN(C)S(=O)(=O)c2ccccc2)O3)cc1`, the entry is “inactive”; as for `C[C@H]1CCCCO[C@H](CN(C)C(=O)Nc2cccc3ccccc23)[C@@H](C)CN([C@@H](C)CO)C(=O)c2cc(NS(C)(=O)=O)ccc2O1`, “inactive”.
Regarding `CCCNC(=O)c1cc2c(c(-c3cccc(-c4cccc(F)c4)c3)n1)[C@@H](CCO)N([S@](=O)C(C)(C)C)C2`, the cytotoxicity call is “inactive”.
`C[C@H]1CN([C@@H](C)CO)C(=O)c2cc(C#Cc3ccncc3)cnc2O[C@H]1CN(C)S(=O)(=O)c1ccccc1F`: the cytotoxicity call was “active”.
Then `CCS(=O)(=O)Nc1ccc2c(c1)C(=O)N(C)C[C@@H](OC)[C@@H](C)CN(Cc1ccccn1)[C@H](C)CO2`, with “inactive”; and `C[C@@H]1CCCCO[C@H](CN(C)S(=O)(=O)c2ccc(Cl)cc2)[C@H](C)CN([C@H](C)CO)C(=O)c2cc(NS(=O)(=O)c3ccc(F)cc3)ccc2O1`, with “inactive”; and `CC1(O)CCC(C(C)(C)O)CC1.O` (centres undefined), with “inactive”.
For the molecule `C[C@@H]1CN([C@H](C)CO)C(=O)c2cccc(NC(=O)Nc3ccccc3)c2O[C@H]1CN(C)C(=O)Nc1ccc(C(F)(F)F)cc1`, the cytotoxicity call was “inactive”.
`Cc1ccc(S(=O)(=O)Nc2ccc3c(c2)C(=O)N([C@H](C)CO)C[C@H](C)[C@H](CN(C)C(=O)Nc2cccc4ccccc24)OCCCC[C@H](C)O3)cc1`: the cytotoxicity call is “active”.
Then `C[C@@H]1CCCCO[C@H](CN(C)C(=O)Nc2ccccc2)[C@H](C)CN([C@@H](C)CO)C(=O)c2cc(NC(=O)Nc3ccc(F)cc3)ccc2O1`, with “inactive”.
On to `COc1ccc(S(=O)(=O)N(C)C[C@H]2OCCCC[C@H](C)Oc3ccc(NC(=O)NC4CCCCC4)cc3C(=O)N([C@H](C)CO)C[C@@H]2C)cc1`, for which the cytotoxicity call is “inactive”.
Consider `COCC#Cc1ccc2c(c1)O[C@H](CN(C)C(=O)C1CCCCC1)[C@H](C)CN([C@@H](C)CO)S2(=O)=O`, for which the cytotoxicity call was “inactive”.
On to `C[C@H]1CN([C@@H](C)CO)C(=O)CCCn2nncc2CO[C@@H]1CN(C)C(=O)Nc1ccccc1C(F)(F)F`, for which the cytotoxicity call was “inactive”.
As for `COc1ccc([C@H]([C@@H](O)Cc2ccccc2)N(C[C@H](/C=C/c2ccccc2)NC(=O)C(Cl)(Cl)Cl)[C@@H](Cc2ccccc2)C(OC)OC)cc1`, the entry is “inactive”; as for `NC[C@@H](O)C1CCCCC1`, “inactive”.
As for `COc1ccc([Si](C)(C)[C@H]2[C@H](CCO)O[C@@]3(C(=O)N(Cc4cccc(N(C=O)c5ccccc5)c4)c4ccccc43)[C@@H]2C)cc1`, the cytotoxicity call is “active”.
`C[C@@H]1CN([C@H](C)CO)C(=O)c2cc(NS(C)(=O)=O)ccc2O[C@@H](C)CCCCO[C@H]1CN(C)C(=O)Nc1ccc(C(F)(F)F)cc1`: the cytotoxicity call is “inactive”.
With `C[C@@H]1CN([C@@H](C)CO)C(=O)c2cc(NS(=O)(=O)c3cn(C)cn3)ccc2O[C@@H](C)CCCCO[C@@H]1CN(C)S(=O)(=O)c1cn(C)cn1`, the cytotoxicity call was “inactive”.
As for `COc1ccc(NC(=O)Nc2ccc3c(c2)C(=O)N([C@H](C)CO)C[C@H](C)[C@H](CN(C)S(=O)(=O)c2ccc(F)cc2)OCCCC[C@@H](C)O3)cc1`, the entry is “inactive”; as for `CC(C)NC(=O)Nc1ccc2c(c1)C(=O)N([C@H](C)CO)C[C@@H](C)[C@@H](CN(C)Cc1ccc(C(F)(F)F)cc1)OCCCC[C@@H](C)O2`, “inactive”.
As for `Cc1noc(C)c1NC(=O)Nc1ccc2c(c1)C(=O)N([C@H](C)CO)C[C@H](C)[C@H](CN(C)S(=O)(=O)c1ccc(Cl)cc1)OCCCC[C@@H](C)O2`, the cytotoxicity call was “inactive”.
Regarding `COCCCN(C[C@]1(O)CC[C@H]2C3=CC=C4C[C@@H](O)CC[C@]4(C)[C@@H]3CC[C@@]21C)C(=O)O[C@H]1C[C@@H](C)CC[C@@H]1C(C)C`, the cytotoxicity call is “inactive”.
With `Cc1ccc(S(=O)(=O)Nc2ccc3c(c2)C(=O)N([C@@H](C)CO)C[C@@H](C)[C@H](CN(C)C(=O)Nc2ccc(C(F)(F)F)cc2)OCCCC[C@@H](C)O3)cc1`, the cytotoxicity call was “inactive”.
Turning to `C[C@H](CO)N1C[C@H](C)[C@H](CN(C)Cc2ccc(-c3ccccc3)cc2)Oc2ccc(NC(=O)Cn3cnnn3)cc2C1=O`, the cytotoxicity call is “inactive”.
Regarding `COc1ccc(S(=O)(=O)Nc2ccc3c(c2)C(=O)N([C@@H](C)CO)C[C@H](C)[C@@H](CN(C)C(=O)Nc2ccc(F)cc2)OCCCC[C@@H](C)O3)cc1`, the cytotoxicity call is “active”.
Then `O=C(O)CN1CCCCC1=O`, with “inactive”.
Take `C[C@H](CO)N1C[C@H](C)[C@@H](CN(C)Cc2ccc(Oc3ccccc3)cc2)Oc2ccc(NC(=O)Nc3ccccc3)cc2C1=O`: the cytotoxicity call was “active”.
Consider `CC(C)NC(=O)N(C)C[C@H]1OCCCC[C@H](C)Oc2ccc(NC(=O)Nc3ccc(F)cc3)cc2C(=O)N([C@H](C)CO)C[C@@H]1C`, for which the cytotoxicity call is “inactive”.
On to `Cc1noc(C)c1S(=O)(=O)Nc1ccc2c(c1)C(=O)N([C@H](C)CO)C[C@@H](C)[C@@H](CN(C)S(=O)(=O)c1c(C)noc1C)O2`, for which the cytotoxicity call was “inactive”.
Take `C[C@@H]1CCCCO[C@H](CN(C)Cc2ccc3c(c2)OCO3)[C@H](C)CN([C@@H](C)CO)C(=O)c2cc(NC(=O)Nc3ccc4c(c3)OCO4)ccc2O1`: the cytotoxicity call was “active”.
For the molecule `CN(C)CC#Cc1ccc([C@@H]2[C@@H](CO)N3C(=O)CN(C(=O)c4cccnc4)C[C@H]23)cc1`, the cytotoxicity call is “inactive”.
As to `C[C@@H]1CN([C@@H](C)CO)C(=O)c2cc(NS(=O)(=O)c3ccc(Cl)cc3)ccc2O[C@H]1CN(C)Cc1ccc(C(F)(F)F)cc1`, the cytotoxicity call was “inactive”.
Turning to `C[C@@H]1CCCCO[C@H](CN(C)S(=O)(=O)c2ccc(F)cc2)[C@H](C)CN([C@@H](C)CO)C(=O)c2cc(NS(=O)(=O)c3ccc(Cl)cc3)ccc2O1`, the cytotoxicity call was “active”.
As for `CC(C)Cc1ccc(CN2CC[C@@H](N)C2)cc1`, the entry is “inactive”; as for `[O-][NH2+][O-]`, “inactive”; as for `CC(C)(C)C(=O)C[C@@H](Nc1ccccc1)c1ccc(Cl)cc1`, “inactive”.
As for `CN(C)CCOc1ccc(C(=C(CCCl)c2ccccc2)c2ccccc2)cc1.O=C(O)CC(O)(CC(=O)O)C(=O)O`, the entry is “active”; as for `C[C@@H]1CN([C@H](C)CO)C(=O)Cc2cc(NC(=O)CCCCCC(=O)Nc3ccccc3N)ccc2O[C@H]1CN(C)Cc1ccc(Oc2ccccc2)cc1`, “inactive”.
As for `C[C@H]1CN([C@@H](C)CO)C(=O)c2cccc(NC(=O)C3CCOCC3)c2O[C@H]1CN(C)Cc1ccc(-c2ccccc2)cc1`, the cytotoxicity call is “inactive”.
For `C[C@@H]1CN([C@H](C)CO)C(=O)c2cccc(NC(=O)C3CCCCC3)c2O[C@@H]1CN(C)Cc1ccc(Oc2ccccc2)cc1`, the cytotoxicity call was “inactive”.
Take `COc1ccc(cc1)CN1C[C@]2(CCN(CC2)C(=O)Nc2cccc(c2)F)c2c([nH]c3cc(ccc23)OC)[C@@H]1CO`: the cytotoxicity call is “inactive”.
Then `C[C@H]1CCCCO[C@H](CN(C)C(=O)Nc2ccc3c(c2)OCO3)[C@@H](C)CN([C@@H](C)CO)C(=O)c2cc(NC(=O)C3CCCCC3)ccc2O1`, with “inactive”; and `Cn1c(=O)c2c(nc3n2CC=NN3)n(C)c1=O`, with “inactive”.
For `COc1ccc(S(=O)(=O)N(C)C[C@@H]2Oc3c(NC(=O)Nc4cccc5ccccc45)cccc3C(=O)N(C(C)C)C[C@H]2C)cc1`, the cytotoxicity call was “inactive”.
As to `Cc1ccc(S(=O)(=O)Nc2ccc3c(c2)CC(=O)N([C@H](C)CO)C[C@H](C)[C@H](CN(C)C(=O)Nc2ccc(C(F)(F)F)cc2)O3)cc1`, the cytotoxicity call is “inactive”.
Then `CS(=O)(=O)N1CCc2ccc(N)cc2C1`, with “inactive”; and `Cc1noc(C)c1NC(=O)Nc1ccc2c(c1)C(=O)N([C@@H](C)CO)C[C@@H](C)[C@H](CN(C)Cc1ccc(Oc3ccccc3)cc1)O2`, with “inactive”.
